An excerpt weighted towards active compounds, which were near 6.1% of everything screened.
HepG2 tox-1 = HepG2 cytotoxicity, counter-screen for TGF-b inhibitors. HepG2 CAGA-GFP viability, ATP luminescence, 18 h. Potency, µM (doses to about 46.1 µM), actives largely listed as cytotoxic. 0.76% of 410,000 active. AID 588856
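CellTiter-Glo luminescence gave cytotoxicity after 18 hours at 37 degrees C. The cells were HepG2 CAGA-GFP in 1% FBS DMEM, stimulated with 500 pg/mL TGF-beta after compound addition. %Activity was normalised to no-cell wells (complete cell-killing) and DMSO (no toxicity), and curves were fitted and classified.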
TGFb inhibitor = inhibitors of TGF-b signaling; Potency, µM (series often up to 46.1 µM), most hits filed as inhibitors; 1.2% of 410,000 active; HepG2 CAGA-GFP TGF-b/SMAD3 reporter, GFP fluorescence, 18 h; TGF-beta stimulated, 500 pg/mL final; note: nearly all actives have a fitted effect of over 65% in size
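HEPG2 CAGA-GFP reporter cells (1000/well, DMEM with 1% FBS) received compounds, then recombinant TGF-beta at 500 pg/mL final for 18 hours at 37 degrees C. Per-cell GFP summed per well was normalised to unstimulated and stimulated DMSO controls before curve fitting.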
VP16 counter = inhibits Gal4-VP16 luciferase reporter, ROR gamma counter-screen; 3.5% of 310,000 active; Potency, µM (series often up to 53.6 µM), hits mostly inhibitors; Drosophila S2 Gal4-VP16 UAS-luciferase, luminescence, 20 h;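 note: Gal4-VP16 expression switched on by copper sulfate through the metallothionein promoter; nearly all actives have a fitted effect of over 50% in size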
RORgamma inh = inhibitors of mouse ROR gamma transcriptional activity; Potency, µM (series often up to 53.6 µM), most hits filed as inhibitors; AID 2551; Drosophila S2 Gal4-RORgamma UAS-luciferase reporter, 20 h; P51450; 5.4% of 310,000 active; note: nearly all actives have a fitted effect of over 60% in size
Target sequence (P51450 whole entry, looked up, the tested form may be a part): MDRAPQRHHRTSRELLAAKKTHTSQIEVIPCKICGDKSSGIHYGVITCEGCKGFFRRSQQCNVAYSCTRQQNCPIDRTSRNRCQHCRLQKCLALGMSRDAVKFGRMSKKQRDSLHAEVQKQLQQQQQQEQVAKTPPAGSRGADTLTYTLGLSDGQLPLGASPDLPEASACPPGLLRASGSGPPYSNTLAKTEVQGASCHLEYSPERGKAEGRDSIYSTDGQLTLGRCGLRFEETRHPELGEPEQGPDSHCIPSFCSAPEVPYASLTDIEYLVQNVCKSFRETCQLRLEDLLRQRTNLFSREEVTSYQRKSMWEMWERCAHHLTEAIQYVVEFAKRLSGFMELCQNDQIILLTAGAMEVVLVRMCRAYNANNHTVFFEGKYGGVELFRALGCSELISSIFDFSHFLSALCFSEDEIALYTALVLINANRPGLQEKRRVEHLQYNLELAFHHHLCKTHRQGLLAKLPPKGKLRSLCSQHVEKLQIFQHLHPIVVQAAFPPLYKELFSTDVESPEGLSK
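ROR gamma transcriptional activity was tracked as Gal4-UAS luciferase output in stably transfected Drosophila Schneider cells, with compound added 1 hr before 700 uM copper sulfate induction and a 20 hr ambient-temperature incubation.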
ATXN2 expr inh = ATXN2 expression inhibition. HEK-293 ATXN2-luciferase reporter, luminescence, 24 h. AID 1745845. 0.72% of 360,000 active. Potency, µM (series often up to 57 µM), most hits filed as inhibitors; note: nearly all actives have a fitted effect of over 55% in size
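qHTS (up to 57 uM final) was run with 24 h compound exposure of reporter cells at 37 °C. Each well was multiplexed: SteadyGlo luminescence measured ATXN2-luciferase expression after a fluorogenic Gly-Phe-AFC viability readout (25 uM final).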
ATXN viability = cell viability loss in ATXN counter-screen | S2 cells (HEK-293 line with an ATXN2-luciferase reporter) viability, CellTiter-Fluor protease fluorescence, 24 h | Potency, µM (titrated, usually from 56.7 µM), usual class: cytotoxic | 0.49% of 400,000 active; note: nearly all actives have a fitted effect of over 40% in size
TGFb confirm = confirmation of TGF-b signaling inhibitors in HepG2 reporter cells. shares compounds with TGFb inhibitor. HepG2 CAGA-GFP TGF-b reporter, GFP fluorescence, 18 h; cells stimulated with TGF-beta, 500 pg/mL. AID 720534. 63% of 1,600 active. Potency, µM (doses to about 46.1 µM), most hits filed as inhibitors; note: nearly all actives have a fitted effect of over 65% in size
HepG2 tox-2 = toxic to HepG2 cells in TGF-b counterscreen. shares compounds with TGFb inhibitor. 27% of 1,600 active. Potency, µM (doses to about 46.1 µM), hits mostly inhibitors. HepG2 CAGA-GFP viability, ATP luminescence, 18 h; cells stimulated with TGF-beta, 500 pg/mL; note: nearly all actives have a fitted effect of over 70% in size
CCL64 TGFb inh = orthogonal confirmation of TGF-b inhibitors in CCL64 cells. shares compounds with TGFb inhibitor. CCL64 CAGA-GFP reporter, TGF-b stimulated, GFP fluorescence, 18 h. Potency, µM (top dose mostly 46.1 µM), usual class: inhibitors. 41% of 1,600 active. AID 720536; note: nearly all actives have a fitted effect of over 65% in size
COP TGFb inh = TGF-b inhibition validated with COP promoter | shares compounds with TGFb inhibitor | HepG2 COP-GFP TGF-b reporter, GFP fluorescence, 18 h; cells stimulated by added recombinant TGF-beta | Potency, µM (series often up to 46.1 µM), usual class: inhibitors | 3% of 1,600 active; note: nearly all actives have a fitted effect of over 70% in size
A number is an active result; – = inactive; ? = inconclusive; · = no result shown; [ ] = dose if it differs, or a comment. Calls come from the whole dose curve; as a rule, active = well fitted curve in the direction sought with a large enough effect; inconclusive = small, poorly fitted or top-dose-only effect, or another doubt; inactive = no such curve, though single readings can be large; an effect the other way counts as inactive or inconclusive.

SMILES	HepG2 tox-1	TGFb inhibitor	VP16 counter	RORgamma inh	ATXN2 expr inh	ATXN viability	TGFb confirm	HepG2 tox-2	CCL64 TGFb inh	COP TGFb inh
CCC(C)Sc1cccc(-c2nc3cc(C)ccn3c2NCc2ccccc2)c1 (stereo not given)	–	16µM	·	·	?	?	?	?	16µM	–
CC(C)CC(=O)Nc1ccc2nc(SCC(=O)N3CCc4ccccc43)sc2c1	–	–	·	·	–	–	·	·	·	·
O=C(Nc1ccc(Cl)cc1)c1cc2c(cc1O)[nH]c1ccccc12	–	6.3µM	18µM	–	?	?	7.3µM	5.2µM	3.3µM	–
Cc1cc(C)cc(N2C(=O)CC(c3ccc(C(F)(F)F)cc3)C3=C2COC3=O)c1 (stereo not given)	–	–	·	·	–	–	·	·	·	·
CCOc1ccc(NC(=O)CSc2nccn2-c2cccc(C)c2C)cc1	–	–	·	·	?	–	·	·	·	·
COCCN(Cc1cc2cc3c(cc2nc1Cl)OCO3)C(=O)c1ccc(C)cc1	–	?	?	1.6µM	·	–	?	–	–	–
COc1cccc(CN(C(=O)Cc2c[nH]c3ccccc23)C(C(=O)NC2CCCCC2)c2ccc(C)o2)c1 (stereo not given)	–	16µM	–	–	?	?	26µM	?	?	–
CC[C@@H](CC1CCCCC1)C(=O)N(Cc1ccccc1)c1ccccc1	–	2.5µM	·	·	–	–	–	?	?	–
COc1cccc(/C=N/Nc2ncnc(Cl)c2N)c1O	–	7.08µM	3.16µM	1.78µM	?	11.2µM	?	11.6µM	5.17µM	–
N[C@@H](CSSC[C@H](N)C(=O)O)C(=O)O	·	·	–	–	–[0.709 µM]	–[0.575 µM]	·	·	·	·
CCCOc1ccc(CN(C(=O)c2nc(SC(C)C)ncc2Cl)C2CCS(=O)(=O)C2)cc1 (stereo not given)	–	–	·	·	–	–	·	·	·	·
Fc1ccc(/C=N/NC(=S)Nc2ccc(Cl)cc2Cl)cc1	–	–	?	?	?	?	·	·	·	·
COc1cc2c(c(OC)c1OC)-c1ccc(SC)c(=O)cc1C(NC=O)CC2 (stereo not given)	–	–	·	·	–	?	?	23.1µM	?	–
CCc1ccccc1NC(=O)c1ccc(F)c(S(=O)(=O)N2CCN(c3ccccc3OC)CC2)c1	–	–	·	·	·	·	·	·	·	·
O=C(/C=C/c1cccnc1)c1ccc([N+](=O)[O-])cc1	–	–	?	?	–	–	·	·	·	·
O=C1C(Cl)=C(Nc2ccccc2)C(=O)c2ccccc21	6.31µM	4.47µM	12.6µM	12.6µM	?	28.2µM	3.26µM	6.51µM	?	–
Cc1cc(C)c(-c2csc(NC(=O)C3=NN(c4ccccc4)C(=O)CC3)n2)c(C)c1	–	?	–	–	·	?	6.51µM	–	–	–
COc1cc(C2c3cc4c(cc3OC(NCCc3ccccc3)C2C)OCO4)cc(OC)c1OC (stereo not given)	–	?	·	·	–	–	?	–	16µM	–
CCOc1ccc(NC(C)c2cc(Cl)ccc2O)cc1 (stereo not given)	–	–	–	–	–	–	·	·	·	·
CC(=O)Oc1ccc2nonc2c1OC(C)=O	–	–	·	·	·	·	·	·	·	·
COc1ccc(Nc2nccc(-c3cccc(N)c3)n2)cc1	–	10µM	?	–	–	?	8.2µM	5.8µM	8.2µM	–
N#CCc1ccc(NC(=O)/C=C/c2ccc([N+](=O)[O-])o2)cc1	11.2µM	7.08µM	–	–	8.91µM	12.6µM	2.59µM	5.8µM	9.2µM	?
CCc1cccc(NC(=O)CNS(=O)(=O)c2ccc3nc(C)sc3c2)c1	–	·	·	·	·	·	·	·	·	·
CCCN(C(=O)c1c(C)oc2ncn(CC(C)C)c(=O)c12)c1ccccc1C	–	–	·	·	–	–	·	·	·	·
CN(C)c1ccc(/C=C/c2sc3ccccc3[n+]2CCCCI)cc1	–	?	·	·	·	·	·	·	·	·
SMILES	HepG2 tox-1	TGFb inhibitor	VP16 counter	RORgamma inh	ATXN2 expr inh	ATXN viability	TGFb confirm	HepG2 tox-2	CCL64 TGFb inh	COP TGFb inh
CCc1ccc(CN(C)C(=O)c2cc(COc3cccc4cnccc34)on2)cc1	–	10µM	?	–	·	–	?	?	?	–
O=S(=O)(c1cc(F)ccc1F)N1CCN(c2ncnc3ccccc23)CC1	–	13µM	·	·	·	–	8.2µM	–	–	–
O=C(O)c1ccc(NS(=O)(=O)c2ccc3c(c2)C2C=CCC2C(c2ccccc2F)N3)cc1 (stereo not given)	–	–	–	–	–	–	·	·	·	·
Oc1ccc(Cc2ccccc2)c2cccnc12	–	–	·	·	?	–	·	·	·	·
CCOc1ccc(CCN2C(=S)N([C@@H](Cc3ccc(O)cc3)CN3CCC[C@@H]3CN3C(=S)NC[C@@H]3CC(C)C)C[C@@H]2Cc2ccc(O)cc2)cc1	–	4.47µM	·	·	?	7.08µM	8.2µM	11.6µM	5.17µM	–
COc1ccc(CNC(=O)c2cccc(-c3ccc(C)c4ccccc34)n2)cc1	–	20µM	?	–	–	–	?	?	?	–
COc1ccc(C(=O)Nc2nnc(SCC(=O)Nc3ccc(NC(C)=O)cc3)s2)c(OC)c1	–	–	–	?	–	–	·	·	·	·
Cc1cccc(/C=N/NC(=O)c2cc(C3CC3)nc3ccccc23)n1	–	–	?	?	·	–	·	·	·	·
Cc1ccc([C@H]2Nc3ccc(S(=O)(=O)Nc4cccc(Cl)c4C)cc3[C@H]3C=CC[C@H]32)cc1	–	–	·	·	·	·	·	·	·	·
Cc1c(C(=O)Oc2ccc(Br)cc2)sc2ncn(Cc3ccccc3F)c(=O)c12	–	–	·	·	–	–	·	·	·	·
CC(OC(=O)c1ccc(S(=O)(=O)NCc2ccco2)cc1)C(=O)Nc1ccc(Cl)cn1 (stereo not given)	–	–	–	?	–	–	·	·	·	·
COC(=O)N/N=C/c1cn(CCOc2ccccc2)c2ccccc12	–	?	–	?	–	?	7.3µM	3.3µM	–	–
